Experiments:
Experiment in all cases: DAPPL (digital affinity profiling via proximity ligation, sequencing); 10 mM Tris-HCl pH 7.5, 50 mM NaCl, 1 mM DTT, 4% glycerol, room temperature, 30 min; GST-TFs on glutathione beads, 16-mer random dsDNA library, 0.1% formaldehyde crosslink after washing; high values mean tight binding
[1] = target: T1, FLI1 (Homo sapiens, UniProt Q01543 1-452); settings: protein: recombinant; tags: N-terminal GST; dsDNA, one strand shown
T1 sequence: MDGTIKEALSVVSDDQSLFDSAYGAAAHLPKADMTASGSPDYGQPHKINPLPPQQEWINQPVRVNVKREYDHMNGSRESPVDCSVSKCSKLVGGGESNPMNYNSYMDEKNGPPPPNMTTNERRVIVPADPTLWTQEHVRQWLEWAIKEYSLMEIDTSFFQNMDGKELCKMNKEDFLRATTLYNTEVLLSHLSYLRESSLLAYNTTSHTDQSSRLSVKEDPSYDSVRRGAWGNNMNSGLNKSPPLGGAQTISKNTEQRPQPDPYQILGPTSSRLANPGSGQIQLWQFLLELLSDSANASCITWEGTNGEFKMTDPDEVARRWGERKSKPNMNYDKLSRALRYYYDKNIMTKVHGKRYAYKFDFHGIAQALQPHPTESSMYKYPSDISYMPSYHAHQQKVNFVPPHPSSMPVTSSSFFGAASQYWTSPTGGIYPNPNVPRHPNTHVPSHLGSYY
Procedure, shortened: (§1)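 Binding signal is each hexamer's read frequency for a factor divided by its frequency in the tag-only sample. The factors were GST-fused human transcription factors from yeast, captured on glutathione beads, DNA-barcoded and pooled with that sample. Pools were incubated with 200 nmole of a random double-stranded 16-mer DNA library in Tris/NaCl/DTT/glycerol buffer at room temperature for 30 min, then washed, crosslinked with 0.1% formaldehyde, proximity-ligated with BsaI/T4 ligase (1 h, 37 °C), PCR-amplified and sequenced on an Illumina NextSeq500.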

[2] = target: T2, ELK1 (Homo sapiens, UniProt P19419 1-428); settings: protein: recombinant; tags: N-terminal GST; dsDNA, one strand shown
T2 sequence: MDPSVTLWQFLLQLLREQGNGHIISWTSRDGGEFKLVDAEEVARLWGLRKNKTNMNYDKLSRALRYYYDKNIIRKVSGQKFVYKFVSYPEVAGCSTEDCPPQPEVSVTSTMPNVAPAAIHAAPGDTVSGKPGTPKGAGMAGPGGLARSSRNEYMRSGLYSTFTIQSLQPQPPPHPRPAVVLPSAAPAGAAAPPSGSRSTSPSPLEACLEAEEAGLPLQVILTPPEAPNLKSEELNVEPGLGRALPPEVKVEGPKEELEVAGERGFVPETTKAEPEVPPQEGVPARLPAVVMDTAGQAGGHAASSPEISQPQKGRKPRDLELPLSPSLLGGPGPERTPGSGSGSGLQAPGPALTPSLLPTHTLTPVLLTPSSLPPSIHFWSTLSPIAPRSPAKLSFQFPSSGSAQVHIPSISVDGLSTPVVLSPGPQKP
Procedure, shortened: as §1

[3] = target: T3, GABPA (Homo sapiens, UniProt Q06546 1-454); settings: protein: recombinant; tags: N-terminal GST; dsDNA, one strand shown
T3 sequence: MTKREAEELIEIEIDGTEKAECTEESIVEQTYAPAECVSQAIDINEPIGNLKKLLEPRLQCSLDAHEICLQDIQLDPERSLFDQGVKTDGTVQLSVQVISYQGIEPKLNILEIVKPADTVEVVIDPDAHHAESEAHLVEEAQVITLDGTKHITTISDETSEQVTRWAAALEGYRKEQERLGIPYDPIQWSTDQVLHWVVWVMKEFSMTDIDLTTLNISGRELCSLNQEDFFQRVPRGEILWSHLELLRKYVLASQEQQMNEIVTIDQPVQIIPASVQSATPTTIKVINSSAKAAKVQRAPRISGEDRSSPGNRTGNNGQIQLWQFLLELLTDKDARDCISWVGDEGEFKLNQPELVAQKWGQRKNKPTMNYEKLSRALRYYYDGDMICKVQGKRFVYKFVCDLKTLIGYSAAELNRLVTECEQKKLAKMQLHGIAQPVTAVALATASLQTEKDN
Procedure, shortened: as §1

[4] = target: T4, ERG (Homo sapiens, UniProt P11308 1-479); settings: protein: recombinant; tags: N-terminal GST; dsDNA, one strand shown
T4 sequence: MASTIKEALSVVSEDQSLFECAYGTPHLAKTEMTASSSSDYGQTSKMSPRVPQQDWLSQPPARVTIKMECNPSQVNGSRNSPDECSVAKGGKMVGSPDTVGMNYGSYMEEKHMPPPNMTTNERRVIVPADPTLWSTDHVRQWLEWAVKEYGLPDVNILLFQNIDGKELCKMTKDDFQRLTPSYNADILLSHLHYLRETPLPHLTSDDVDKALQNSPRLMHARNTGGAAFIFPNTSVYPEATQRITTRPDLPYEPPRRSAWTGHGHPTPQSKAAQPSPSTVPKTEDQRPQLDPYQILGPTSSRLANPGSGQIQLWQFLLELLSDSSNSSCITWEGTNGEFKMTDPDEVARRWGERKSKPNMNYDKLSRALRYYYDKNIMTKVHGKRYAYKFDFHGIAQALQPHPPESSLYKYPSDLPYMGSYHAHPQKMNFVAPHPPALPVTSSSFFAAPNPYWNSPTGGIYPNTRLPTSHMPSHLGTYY
Procedure, shortened: as §1

[5] = target: ELF1 (Homo sapiens, UniProt P32519 1-619); settings: protein: recombinant; tags: N-terminal GST; dsDNA, one strand shown
Procedure, shortened: as §1

[6] = target: T5, EHF (Homo sapiens, UniProt Q9NZC4 1-300); settings: protein: recombinant; tags: N-terminal GST; dsDNA, one strand shown
T5 sequence: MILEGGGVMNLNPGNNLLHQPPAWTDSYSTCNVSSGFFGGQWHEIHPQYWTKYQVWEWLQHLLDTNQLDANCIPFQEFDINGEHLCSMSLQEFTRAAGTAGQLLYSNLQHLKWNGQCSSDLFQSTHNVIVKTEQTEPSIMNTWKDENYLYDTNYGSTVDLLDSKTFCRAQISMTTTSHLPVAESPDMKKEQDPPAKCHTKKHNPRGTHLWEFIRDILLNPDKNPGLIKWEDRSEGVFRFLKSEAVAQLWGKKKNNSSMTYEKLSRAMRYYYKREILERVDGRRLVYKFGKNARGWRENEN
Procedure, shortened: as §1

[7] = target: SPI1 (Homo sapiens, UniProt P17947 1-270); settings: protein: recombinant; tags: N-terminal GST; dsDNA, one strand shown
Procedure, shortened: as §1

[8] = target: SPIB (Homo sapiens, UniProt Q01892 1-262); settings: protein: recombinant; tags: N-terminal GST; dsDNA, one strand shown
Procedure, shortened: as §1

[9] = target: T6, ELK3 (Homo sapiens, UniProt P41970 1-407); settings: protein: recombinant; tags: N-terminal GST; dsDNA, one strand shown
T6 sequence: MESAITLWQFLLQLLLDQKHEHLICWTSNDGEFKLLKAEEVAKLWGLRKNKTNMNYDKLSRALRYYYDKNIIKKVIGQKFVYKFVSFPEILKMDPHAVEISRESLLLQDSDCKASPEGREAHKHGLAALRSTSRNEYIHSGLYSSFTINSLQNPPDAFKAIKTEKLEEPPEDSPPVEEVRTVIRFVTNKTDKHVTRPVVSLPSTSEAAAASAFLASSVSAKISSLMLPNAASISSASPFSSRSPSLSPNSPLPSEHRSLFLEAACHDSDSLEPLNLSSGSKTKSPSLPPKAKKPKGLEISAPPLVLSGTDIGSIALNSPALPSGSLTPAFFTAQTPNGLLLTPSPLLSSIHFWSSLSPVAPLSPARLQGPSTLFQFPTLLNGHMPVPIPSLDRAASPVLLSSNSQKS
Procedure, shortened: as §1

[10] = target: T7, FEV (Homo sapiens, UniProt Q99581 1-238); settings: protein: recombinant; tags: N-terminal GST; dsDNA, one strand shown
T7 sequence: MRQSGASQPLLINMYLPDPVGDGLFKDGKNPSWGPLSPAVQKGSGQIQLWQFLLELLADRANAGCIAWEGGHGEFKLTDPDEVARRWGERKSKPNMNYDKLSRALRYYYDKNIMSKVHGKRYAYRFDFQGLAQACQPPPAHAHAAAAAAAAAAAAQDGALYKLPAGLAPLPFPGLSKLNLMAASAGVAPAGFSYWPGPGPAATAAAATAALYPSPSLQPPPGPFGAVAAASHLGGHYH
Procedure, shortened: as §1

[11] = target: ETV5 (Homo sapiens, UniProt P41161 1-510); settings: protein: recombinant; tags: N-terminal GST; dsDNA, one strand shown
Procedure, shortened: as §1

[12] = target: HSF1 (Homo sapiens, UniProt Q00613 1-529); settings: protein: recombinant; tags: N-terminal GST; chain copies: 3; dsDNA, one strand shown
Procedure, shortened: as §1

[13] = target: T8, SPIC (Homo sapiens, UniProt Q8N5J4 1-248); settings: protein: recombinant; tags: N-terminal GST; dsDNA, one strand shown
T8 sequence: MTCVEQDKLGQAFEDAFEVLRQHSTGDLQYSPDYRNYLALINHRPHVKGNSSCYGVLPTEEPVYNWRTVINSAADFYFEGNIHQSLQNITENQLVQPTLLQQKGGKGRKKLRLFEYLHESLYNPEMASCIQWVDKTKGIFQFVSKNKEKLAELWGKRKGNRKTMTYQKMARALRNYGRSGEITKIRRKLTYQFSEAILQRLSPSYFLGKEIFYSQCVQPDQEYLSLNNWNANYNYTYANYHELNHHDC
Procedure, shortened: as §1

[14] = target: ELF4 (Homo sapiens, UniProt Q99607 1-663); settings: protein: recombinant; tags: N-terminal GST; dsDNA, one strand shown
Procedure, shortened: as §1

[15] = target: T9, ELK4 (Homo sapiens, UniProt P28324-2 1-405); settings: protein: recombinant; tags: N-terminal GST; dsDNA, one strand shown
T9 sequence: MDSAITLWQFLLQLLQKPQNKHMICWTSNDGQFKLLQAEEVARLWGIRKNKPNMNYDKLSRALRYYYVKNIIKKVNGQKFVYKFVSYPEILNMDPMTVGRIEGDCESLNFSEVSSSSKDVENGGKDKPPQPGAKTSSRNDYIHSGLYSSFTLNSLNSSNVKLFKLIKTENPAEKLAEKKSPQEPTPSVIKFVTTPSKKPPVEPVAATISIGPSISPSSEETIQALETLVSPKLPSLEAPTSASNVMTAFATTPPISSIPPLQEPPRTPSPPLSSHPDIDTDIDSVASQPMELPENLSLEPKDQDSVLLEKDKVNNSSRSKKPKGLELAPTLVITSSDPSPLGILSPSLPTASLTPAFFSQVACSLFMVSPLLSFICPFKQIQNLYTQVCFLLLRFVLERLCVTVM
Procedure, shortened: as §1

[16] = target: T10, ETV2 (Homo sapiens, UniProt O00321 1-342); settings: protein: recombinant; tags: N-terminal GST; dsDNA, one strand shown
T10 sequence: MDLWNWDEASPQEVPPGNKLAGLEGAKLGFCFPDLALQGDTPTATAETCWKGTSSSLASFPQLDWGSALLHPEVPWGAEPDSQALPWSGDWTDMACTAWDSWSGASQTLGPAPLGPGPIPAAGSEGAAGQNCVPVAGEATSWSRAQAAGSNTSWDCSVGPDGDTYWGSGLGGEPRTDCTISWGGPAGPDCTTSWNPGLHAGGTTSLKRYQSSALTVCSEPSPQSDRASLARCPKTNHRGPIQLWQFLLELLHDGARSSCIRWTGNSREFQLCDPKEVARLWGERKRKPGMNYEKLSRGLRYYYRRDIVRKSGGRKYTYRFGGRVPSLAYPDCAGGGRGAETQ
Procedure, shortened: as §1

[17] = target: T11, ELF3 (Homo sapiens, UniProt P78545 1-371); settings: protein: recombinant; tags: N-terminal GST; dsDNA, one strand shown
T11 sequence: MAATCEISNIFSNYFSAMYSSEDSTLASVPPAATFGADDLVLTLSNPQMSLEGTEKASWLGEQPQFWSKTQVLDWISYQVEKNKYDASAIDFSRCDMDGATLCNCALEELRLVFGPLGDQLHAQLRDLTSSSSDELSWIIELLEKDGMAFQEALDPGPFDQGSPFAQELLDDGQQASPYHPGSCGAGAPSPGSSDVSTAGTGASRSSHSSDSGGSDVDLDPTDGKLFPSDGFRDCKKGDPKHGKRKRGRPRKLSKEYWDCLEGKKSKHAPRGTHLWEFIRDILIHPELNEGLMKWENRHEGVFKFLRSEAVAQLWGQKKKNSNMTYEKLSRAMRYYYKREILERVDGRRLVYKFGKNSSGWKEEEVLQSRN
Procedure, shortened: as §1

[18] = target: CRX (Homo sapiens, UniProt O43186 1-299); settings: protein: recombinant; tags: N-terminal GST; dsDNA, one strand shown
Procedure, shortened: as §1

[19] = target: ETV1 (Homo sapiens, UniProt P50549 1-477); settings: protein: recombinant; tags: N-terminal GST; dsDNA, one strand shown
Procedure, shortened: as §1

Chain of ELF4 (Q99607 whole entry): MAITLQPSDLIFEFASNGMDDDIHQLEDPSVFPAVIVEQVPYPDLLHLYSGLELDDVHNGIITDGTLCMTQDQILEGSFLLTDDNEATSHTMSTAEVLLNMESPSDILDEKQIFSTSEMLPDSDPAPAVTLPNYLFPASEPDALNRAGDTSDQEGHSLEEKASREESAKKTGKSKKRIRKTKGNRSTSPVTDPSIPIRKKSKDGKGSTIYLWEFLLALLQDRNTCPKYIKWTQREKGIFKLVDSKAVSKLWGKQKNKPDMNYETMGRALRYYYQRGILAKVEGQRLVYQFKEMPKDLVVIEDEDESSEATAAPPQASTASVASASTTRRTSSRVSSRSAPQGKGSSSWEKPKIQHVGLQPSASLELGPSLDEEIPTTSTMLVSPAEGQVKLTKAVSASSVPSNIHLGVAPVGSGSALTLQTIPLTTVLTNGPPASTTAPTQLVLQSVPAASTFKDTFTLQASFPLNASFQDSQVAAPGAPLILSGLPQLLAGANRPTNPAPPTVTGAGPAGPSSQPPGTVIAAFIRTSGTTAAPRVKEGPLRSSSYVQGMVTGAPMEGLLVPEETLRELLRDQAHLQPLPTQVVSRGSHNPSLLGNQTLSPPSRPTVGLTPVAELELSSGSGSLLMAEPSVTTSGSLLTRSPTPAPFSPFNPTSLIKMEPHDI
Chain of ELF1 (P32519 whole entry): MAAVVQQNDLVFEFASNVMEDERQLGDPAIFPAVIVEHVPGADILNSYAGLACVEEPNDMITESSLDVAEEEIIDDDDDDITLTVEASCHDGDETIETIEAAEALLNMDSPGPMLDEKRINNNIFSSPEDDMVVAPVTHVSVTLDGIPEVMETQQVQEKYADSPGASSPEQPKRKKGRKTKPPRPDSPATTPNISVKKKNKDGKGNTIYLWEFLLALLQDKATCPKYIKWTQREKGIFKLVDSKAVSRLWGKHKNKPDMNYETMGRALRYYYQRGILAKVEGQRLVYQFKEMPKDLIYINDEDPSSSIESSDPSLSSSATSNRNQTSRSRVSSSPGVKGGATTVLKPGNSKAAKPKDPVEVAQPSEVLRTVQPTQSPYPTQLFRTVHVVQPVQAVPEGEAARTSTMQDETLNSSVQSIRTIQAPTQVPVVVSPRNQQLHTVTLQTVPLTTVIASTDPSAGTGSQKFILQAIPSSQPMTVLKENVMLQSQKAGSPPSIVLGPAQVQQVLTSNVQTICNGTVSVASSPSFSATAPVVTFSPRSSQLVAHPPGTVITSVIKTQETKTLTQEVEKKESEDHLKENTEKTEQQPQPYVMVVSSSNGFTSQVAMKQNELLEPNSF
Chain of ETV5 (P41161 whole entry): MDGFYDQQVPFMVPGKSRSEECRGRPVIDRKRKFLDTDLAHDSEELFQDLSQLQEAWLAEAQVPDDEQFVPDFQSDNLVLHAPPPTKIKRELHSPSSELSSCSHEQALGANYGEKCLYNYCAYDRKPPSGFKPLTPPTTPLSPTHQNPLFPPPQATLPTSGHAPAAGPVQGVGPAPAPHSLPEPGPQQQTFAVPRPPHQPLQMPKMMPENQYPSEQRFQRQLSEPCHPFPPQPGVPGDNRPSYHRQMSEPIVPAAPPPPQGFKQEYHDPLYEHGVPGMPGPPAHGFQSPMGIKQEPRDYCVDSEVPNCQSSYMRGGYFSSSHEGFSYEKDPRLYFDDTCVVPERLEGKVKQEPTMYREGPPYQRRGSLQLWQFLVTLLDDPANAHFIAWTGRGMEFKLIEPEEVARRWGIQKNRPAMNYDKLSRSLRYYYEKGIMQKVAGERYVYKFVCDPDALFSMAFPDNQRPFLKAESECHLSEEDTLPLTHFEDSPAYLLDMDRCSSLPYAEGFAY
Chain of HSF1 (Q00613 whole entry): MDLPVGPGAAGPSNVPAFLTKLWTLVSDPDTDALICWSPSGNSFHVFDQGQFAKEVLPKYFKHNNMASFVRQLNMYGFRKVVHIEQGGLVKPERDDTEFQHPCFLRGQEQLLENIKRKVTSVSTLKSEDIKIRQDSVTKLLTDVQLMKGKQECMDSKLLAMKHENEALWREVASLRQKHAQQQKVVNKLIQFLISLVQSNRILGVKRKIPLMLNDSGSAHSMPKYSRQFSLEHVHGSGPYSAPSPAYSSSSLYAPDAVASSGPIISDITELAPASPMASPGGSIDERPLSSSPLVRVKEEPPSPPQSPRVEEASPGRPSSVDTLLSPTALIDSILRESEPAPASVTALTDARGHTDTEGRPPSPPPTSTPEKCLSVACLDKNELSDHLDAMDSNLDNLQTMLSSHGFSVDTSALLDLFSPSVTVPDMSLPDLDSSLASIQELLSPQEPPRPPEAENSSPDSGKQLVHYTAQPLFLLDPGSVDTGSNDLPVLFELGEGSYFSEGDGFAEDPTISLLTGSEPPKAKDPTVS
Chain of ETV1 (P50549 whole entry): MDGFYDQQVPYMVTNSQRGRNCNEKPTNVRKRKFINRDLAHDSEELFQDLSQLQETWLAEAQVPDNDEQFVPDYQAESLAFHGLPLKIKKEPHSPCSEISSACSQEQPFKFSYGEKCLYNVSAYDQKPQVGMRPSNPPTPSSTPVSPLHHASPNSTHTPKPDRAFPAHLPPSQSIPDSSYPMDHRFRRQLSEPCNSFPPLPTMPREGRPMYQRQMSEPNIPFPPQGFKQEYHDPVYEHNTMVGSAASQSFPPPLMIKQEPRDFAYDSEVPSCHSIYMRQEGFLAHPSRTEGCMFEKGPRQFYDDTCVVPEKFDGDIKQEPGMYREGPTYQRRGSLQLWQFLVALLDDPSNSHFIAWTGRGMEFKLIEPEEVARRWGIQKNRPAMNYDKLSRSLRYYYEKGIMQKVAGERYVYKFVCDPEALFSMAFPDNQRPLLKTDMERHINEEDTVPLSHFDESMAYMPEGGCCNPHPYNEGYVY
Chain of SPIB (Q01892 whole entry): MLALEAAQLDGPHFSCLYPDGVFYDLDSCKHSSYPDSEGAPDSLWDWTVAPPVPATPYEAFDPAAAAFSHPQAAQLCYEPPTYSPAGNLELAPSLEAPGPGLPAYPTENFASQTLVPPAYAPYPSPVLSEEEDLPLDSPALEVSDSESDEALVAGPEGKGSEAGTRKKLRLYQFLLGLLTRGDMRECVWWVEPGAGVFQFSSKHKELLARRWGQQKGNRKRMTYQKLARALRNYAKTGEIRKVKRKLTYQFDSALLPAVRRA
Chain of CRX (O43186 whole entry): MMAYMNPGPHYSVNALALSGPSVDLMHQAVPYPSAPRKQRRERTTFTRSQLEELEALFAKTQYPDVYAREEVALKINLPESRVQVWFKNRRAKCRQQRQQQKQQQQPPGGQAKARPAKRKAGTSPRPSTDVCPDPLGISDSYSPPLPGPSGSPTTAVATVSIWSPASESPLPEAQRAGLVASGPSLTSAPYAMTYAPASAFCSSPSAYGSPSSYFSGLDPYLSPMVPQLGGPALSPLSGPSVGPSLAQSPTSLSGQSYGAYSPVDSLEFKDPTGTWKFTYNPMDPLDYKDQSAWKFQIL

Q: What does the source list for TCTACA?
A: binding signal [1]: 1.12 fold enrichment (6-mer frequency, TF over GST control); binding signal [2]: 1.17 fold enrichment (6-mer frequency, TF over GST control); binding signal [3]: 1.19 fold enrichment (6-mer frequency, TF over GST control); binding signal [4]: 1.23 fold enrichment (6-mer frequency, TF over GST control); binding signal [5]: 1.28 fold enrichment (6-mer frequency, TF over GST control); binding signal [6]: 1.25 fold enrichment (6-mer frequency, TF over GST control); binding signal [7]: 1.14 fold enrichment (6-mer frequency, TF over GST control); binding signal [8]: 1.18 fold enrichment (6-mer frequency, TF over GST control); binding signal [9]: 1.23 fold enrichment (6-mer frequency, TF over GST control); binding signal [10]: 1.2 fold enrichment (6-mer frequency, TF over GST control); binding signal [11]: 1.18 fold enrichment (6-mer frequency, TF over GST control); binding signal [12]: 1.39 fold enrichment (6-mer frequency, TF over GST control); binding signal [13]: 1.44 fold enrichment (6-mer frequency, TF over GST control); binding signal [14]: 1.15 fold enrichment (6-mer frequency, TF over GST control); binding signal [15]: 1.17 fold enrichment (6-mer frequency, TF over GST control); binding signal [16]: 1.18 fold enrichment (6-mer frequency, TF over GST control); binding signal [17]: 1.22 fold enrichment (6-mer frequency, TF over GST control); binding signal [18]: 1.17 fold enrichment (6-mer frequency, TF over GST control); binding signal [19]: 1.16 fold enrichment (6-mer frequency, TF over GST control)

Reference: article PMC7862700, “An all-to-all approach to the identification of sequence-specific readers for epigenetic DNA modifications on cytosine”
